According to PubChem BioAssay (Tox21):
Several values for one entry are separate records, joined by “and”; a condition that tells them apart may be missing. Identical values can stand only once. Records with an inconclusive call do not appear. Where a call stands in place of a potency, no number is given. Some compounds were tested as several samples or in several runs, with calls that do not always agree. Activity calls are given as the source filed them. Unless noted, calls follow the shape of the dose curve; as a rule, active = well fitted curve in the direction sought with a large enough effect in the repeat runs; inconclusive = weak or mixed curves; inactive = no such curve, though single readings can be large; an effect the other way counts as inactive or inconclusive.

Assays:
[1] = qHTS assay to identify small molecule antagonists of the sonic hedgehog signaling (Shh) pathway (AID 1259369; calls by dose curve; also: nearly all actives have a fitted effect of over 45% in size; also: potency is read from the fitted curve at half-maximal effect)
How it was run: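 Cells are plated and held 4hr at 37 C, compounds (DMSO) are pinned in, conditioned medium is added to stimulate the pathway, and after 24hr luciferase reagent is added for 30min before luminescence is read.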

[2] = molecular target: Estrogen receptor beta (Homo sapiens) (UniProt Q92731); assay: qHTS assay to identify small molecule agonists of the estrogen receptor beta (ER-beta) signaling pathway (AID 1259377; active = well fitted activation curve with a large enough effect in the signal ratio in the repeat runs, not every such curve was filed as active; the % refers to the signal ratio)
Sequence of Estrogen receptor beta (Homo sapiens) (Q92731 whole entry, looked up): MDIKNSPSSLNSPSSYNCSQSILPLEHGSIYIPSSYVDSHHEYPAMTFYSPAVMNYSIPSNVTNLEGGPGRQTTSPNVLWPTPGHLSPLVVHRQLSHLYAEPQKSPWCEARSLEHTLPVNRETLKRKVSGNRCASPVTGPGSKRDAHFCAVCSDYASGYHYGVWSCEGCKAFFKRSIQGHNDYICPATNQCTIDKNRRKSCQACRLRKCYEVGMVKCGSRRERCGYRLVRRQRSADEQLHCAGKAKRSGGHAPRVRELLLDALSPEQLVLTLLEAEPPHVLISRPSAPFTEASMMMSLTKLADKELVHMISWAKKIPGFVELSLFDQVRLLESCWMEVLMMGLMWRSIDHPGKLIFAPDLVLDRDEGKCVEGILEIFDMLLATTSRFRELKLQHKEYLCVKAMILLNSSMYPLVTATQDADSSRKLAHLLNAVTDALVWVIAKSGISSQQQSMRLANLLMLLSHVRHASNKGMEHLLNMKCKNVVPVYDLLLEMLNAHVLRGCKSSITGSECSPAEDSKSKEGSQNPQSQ
How it was run: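 ER-beta-UAS-bla HEK293T (GripTite) cells carrying a UAS-driven beta-lactamase reporter, in medium with 2% charcoal-stripped FBS, were exposed to compounds for 16 hr at 37C; LiveBLAzer B/G FRET substrate was then added and fluorescence read after 2 hours at room temperature.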

[3] = molecular target: Estrogen receptor beta (Homo sapiens) (UniProt Q92731); assay: qHTS assay to identify small molecule antagonists of the estrogen receptor beta (ER-beta) signaling pathway (AID 1259378; active = well fitted inhibition curve with a large enough effect in the signal ratio in the repeat runs, not every such curve was filed as active; the % refers to the signal ratio; also: potency is read from the fitted curve at half-maximal effect)
How it was run: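 ER-beta-UAS-bla HEK293T (GripTite) cells in 2% charcoal-stripped FBS medium were preincubated 6 hr at 37C, dosed with compound, then stimulated with 1 nM E2 (final) for 16 hr; beta-lactamase reporter read by B/G FRET fluorescence after 2 hr substrate loading.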

[4] = qHTS assay to identify small molecule agonists of the androgen receptor (AR) signaling pathway in the presence of an antagonist - cell viability counter screen (AID 1259379); also: nearly all actives have a fitted effect of over 25% in size; also: potency is read from the fitted curve at half-maximal effect
How it was run: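 Cytotoxicity is assessed by CellTiter-Fluor in MDA-kb2 cells carrying an MMTV-driven luciferase reporter. Cells receive 3.0uM nilutamide plus compounds at 15 concentrations and incubate 16 hr at 37C without CO2 before fluorescence reading.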

[5] = qHTS assay to identify small molecule agonists of the estrogen receptor beta (ER-beta) signaling pathway - cell viability counter screen (AID 1259380); also: nearly all actives have a fitted effect of over 30% in size; also: potency is read from the fitted curve at half-maximal effect
How it was run: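 Cytotoxicity is measured in parallel with the reporter screen: after 16 hr compound exposure at 37C and a 2 hr LiveBLAzer step, CellTiter-Glo is added to the same ER-beta-UAS-bla HEK293T wells and luminescence read after 30 min.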

[6] = qHTS assay to identify small molecule antagonists of the estrogen receptor beta (ER-beta) signaling pathway - cell viability counter screen (AID 1259382); also: nearly all actives have a fitted effect of over 55% in size; also: potency is read from the fitted curve at half-maximal effect
How it was run: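 Cytotoxicity counter screen multiplexed with the beta-lactamase antagonist assay: GripTite HEK293T ER-beta-bla cells were treated 16 hr with test chemicals in the presence of 1nM 17-beta-estradiol, and viability was measured by CellTiter-Glo.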

[7] = molecular target: Estrogen receptor (Homo sapiens) (UniProt P03372); assay: qHTS assay to identify small molecule agonists of the estrogen receptor alpha (ER-alpha) signaling pathway in the presence of an antagonist (AID 1259383; calls by dose curve; also: top concentration of the series differs between compounds; nearly all actives have a fitted effect of over 15% in size)
Sequence of Estrogen receptor (Homo sapiens) (P03372 whole entry, looked up): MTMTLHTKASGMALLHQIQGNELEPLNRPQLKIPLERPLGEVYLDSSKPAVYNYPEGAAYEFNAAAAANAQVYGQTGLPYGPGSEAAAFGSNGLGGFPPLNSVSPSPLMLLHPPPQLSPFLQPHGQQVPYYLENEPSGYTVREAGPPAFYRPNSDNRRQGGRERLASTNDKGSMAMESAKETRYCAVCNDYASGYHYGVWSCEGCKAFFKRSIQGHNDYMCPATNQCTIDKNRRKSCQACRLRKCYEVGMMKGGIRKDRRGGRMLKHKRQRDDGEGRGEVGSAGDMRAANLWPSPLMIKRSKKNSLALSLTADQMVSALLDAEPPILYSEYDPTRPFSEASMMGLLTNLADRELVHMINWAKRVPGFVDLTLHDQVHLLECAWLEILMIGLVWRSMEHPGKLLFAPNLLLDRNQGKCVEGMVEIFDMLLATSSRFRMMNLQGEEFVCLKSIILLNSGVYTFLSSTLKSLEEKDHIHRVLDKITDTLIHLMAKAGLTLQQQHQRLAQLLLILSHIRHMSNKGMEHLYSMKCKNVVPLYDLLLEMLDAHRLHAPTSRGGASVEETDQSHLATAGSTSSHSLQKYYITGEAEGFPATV
How it was run: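 Agonist-mode confirmation in the presence of the ER antagonist ICI-182,780 at 10.0nM final. Breast-derived VM7Luc4E2 reporter cells were exposed to compounds for 22hr, and ERE-driven luciferase was quantified by luminescence.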

[8] = qHTS assay to identify small molecule agonists of the estrogen receptor alpha (ER-alpha) signaling pathway in the presence of an antagonist - cell viability counter screen (AID 1259386);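 also: cells exposed to compounds for 22 h at 37 °C before the viability read; nearly all actives have a fitted effect of over 30% in size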; also: potency is read from the fitted curve at half-maximal effect
How it was run: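 Cytotoxicity was measured in parallel with the ERE-luciferase agonist screen, in the same wells. The cells were VM7Luc4E2, which endogenously express ER-alpha, and treatment was with compounds plus 10.0nM ICI-182,780 for 22hr.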

[9] = molecular target: Progesterone receptor (Homo sapiens) (UniProt P06401); assay: qHTS assay to identify small molecule agonists of the progesterone receptor (PR) signaling pathway (AID 1346784; calls by dose curve; also: nearly all actives have a fitted effect of over 30% in size)
Sequence of Progesterone receptor (Homo sapiens) (P06401 whole entry, looked up): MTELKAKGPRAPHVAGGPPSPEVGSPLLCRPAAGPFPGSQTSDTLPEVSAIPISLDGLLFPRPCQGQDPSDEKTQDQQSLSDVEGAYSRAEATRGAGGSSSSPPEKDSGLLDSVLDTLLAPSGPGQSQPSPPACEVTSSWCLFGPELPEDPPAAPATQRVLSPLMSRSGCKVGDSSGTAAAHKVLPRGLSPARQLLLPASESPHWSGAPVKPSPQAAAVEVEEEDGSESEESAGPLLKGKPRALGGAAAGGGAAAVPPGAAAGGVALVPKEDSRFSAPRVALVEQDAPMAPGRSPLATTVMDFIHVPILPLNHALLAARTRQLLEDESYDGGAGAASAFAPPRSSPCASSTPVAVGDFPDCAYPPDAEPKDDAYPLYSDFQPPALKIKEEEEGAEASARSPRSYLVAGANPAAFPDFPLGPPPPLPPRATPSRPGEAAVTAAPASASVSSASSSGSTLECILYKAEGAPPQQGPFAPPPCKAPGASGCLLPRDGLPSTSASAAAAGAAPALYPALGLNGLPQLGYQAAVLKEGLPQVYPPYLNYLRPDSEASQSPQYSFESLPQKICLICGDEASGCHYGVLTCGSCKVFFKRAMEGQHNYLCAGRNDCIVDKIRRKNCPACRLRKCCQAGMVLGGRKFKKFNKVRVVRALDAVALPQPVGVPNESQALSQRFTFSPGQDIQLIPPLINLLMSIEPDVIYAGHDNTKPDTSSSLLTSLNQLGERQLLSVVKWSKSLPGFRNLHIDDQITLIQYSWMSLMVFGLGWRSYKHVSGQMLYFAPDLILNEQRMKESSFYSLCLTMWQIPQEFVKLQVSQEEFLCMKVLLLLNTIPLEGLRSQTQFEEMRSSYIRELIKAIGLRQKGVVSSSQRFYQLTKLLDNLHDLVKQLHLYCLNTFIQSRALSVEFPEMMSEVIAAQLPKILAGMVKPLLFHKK
How it was run: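 PR-UAS-bla HEK 293T cells carrying a UAS-driven beta-lactamase reporter were seeded in medium with 2% charcoal-stripped FBS, preincubated 6 hr at 37C, then exposed to compounds in DMSO for 16 hr; agonism was read by LiveBLAzer B/G FRET fluorescence.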

[10] = molecular target: Progesterone receptor (Homo sapiens) (UniProt P06401); assay: qHTS assay to identify small molecule antagonists of the progesterone receptor (PR) signaling pathway (AID 1346795; active = well fitted inhibition curve with a large enough effect in the signal ratio in the repeat runs, not every such curve was filed as active; the % refers to the signal ratio; also: potency is read from the fitted curve at half-maximal effect)
How it was run: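 PR-UAS-bla HEK293T cells carrying a UAS-driven beta-lactamase reporter were plated in medium with 2% charcoal-stripped FBS and rested 6 hr at 37C. Compounds were added with 1 nM R5020 (final) for 16 hr, then FRET substrate loaded 2 hr at room temperature.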

[11] = qHTS assay to identify small molecule antagonists of the progesterone receptor (PR) signaling pathway - cell viability counter screen (AID 1346798); also: nearly all actives have a fitted effect of over 50% in size; also: potency is read from the fitted curve at half-maximal effect
How it was run: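 PR-UAS-bla HEK293T cells in medium with 2% charcoal-stripped FBS were treated with compounds plus R5020 for 16 hr at 37C. Cell viability was then read by CellTiter-Glo luminescence after 30 min at room temperature in the same wells.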

[12] = qHTS assay to identify small molecule agonists of the progesterone receptor (PR) signaling pathway - cell viability counter screen (AID 1346799; calls by dose curve; also: nearly all actives have a fitted effect of over 45% in size; also: potency is read from the fitted curve at half-maximal effect)
How it was run: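 PR-UAS-bla HEK293T cells, 3,000 per well in medium with 2% charcoal-stripped FBS, were preincubated 6 hr at 37C, then exposed to compounds for 16 hr; viability was read as CellTiter-Glo luminescence after 30 min at room temperature.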

[13] = qHTS assay to identify small molecule antagonists of the TGF-beta/Smad signaling pathway - cell viability counter screen (AID 1346824); also: nearly all actives have a fitted effect of over 50% in size; also: potency is read from the fitted curve at half-maximal effect
How it was run: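 SBE-bla HEK 293T cells were plated overnight at 37 C, then given compounds in DMSO plus TGF-beta1 (added as 0.25 ng/mL solution) for 5 hr. After the bla read, CellTiter-Glo was added to the same wells and luminescence read after 30 min at room temperature.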

[14] = qHTS assay to identify small molecule agonists of the TGF-beta/Smad signaling pathway - cell viability counter screen (AID 1346829); also: nearly all actives have a fitted effect of over 45% in size; also: potency is read from the fitted curve at half-maximal effect
How it was run: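 HEK 293T SBE-bla line, 5 hr compound exposure at 37 C, multiplexed CellTiter-Glo viability read by luminescence.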

[15] = qHTS assay to identify small molecule agonists of the TGF-beta/Smad signaling pathway (AID 1346859; active = well fitted activation curve with a large enough effect in the signal ratio in the repeat runs, not every such curve was filed as active; the % refers to the signal ratio; also: series mostly up to about 77 µM)
How it was run: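 HEK 293T cells stably carrying a beta-lactamase reporter driven by the Smad binding element were seeded overnight, exposed to DMSO-dissolved compounds for 5 hr at 37 C, 5% CO2, then loaded with FRET substrate for 2 hr at room temperature.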

[16] = molecular target: Thyrotropin-releasing hormone receptor (Homo sapiens) (UniProt P34981); assay: qHTS assay to identify small molecule antagonists of the thyrotropin-releasing hormone receptor (TRHR) signaling pathway (AID 1346877; active = well fitted inhibition curve with a large enough effect in the repeat runs, not every such curve was filed as active; also: potency is read from the fitted curve at half-maximal effect)
Sequence of Thyrotropin-releasing hormone receptor (Homo sapiens) (P34981 whole entry, looked up): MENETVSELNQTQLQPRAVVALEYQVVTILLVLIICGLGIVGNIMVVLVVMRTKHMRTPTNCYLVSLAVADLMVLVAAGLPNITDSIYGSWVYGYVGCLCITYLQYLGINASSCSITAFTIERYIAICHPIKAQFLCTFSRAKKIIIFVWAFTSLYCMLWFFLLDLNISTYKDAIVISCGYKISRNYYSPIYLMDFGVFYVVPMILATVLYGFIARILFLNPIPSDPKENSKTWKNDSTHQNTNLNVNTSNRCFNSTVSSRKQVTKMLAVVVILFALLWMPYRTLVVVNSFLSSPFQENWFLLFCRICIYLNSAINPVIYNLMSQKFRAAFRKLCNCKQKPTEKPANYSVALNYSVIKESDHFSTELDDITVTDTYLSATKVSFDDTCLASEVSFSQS
How it was run: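 Antagonism is measured as suppression of the calcium response to 1 nM TRH in TRHR-HEK293 cells that have been dye-loaded for 2 h at 37 °C after overnight plating. Each compound is tested at 15 concentrations in triplicate.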

[17] = molecular target: Thyrotropin-releasing hormone receptor (Homo sapiens) (UniProt P34981); assay: qHTS assay to identify small molecule agonists of the thyrotropin-releasing hormone receptor (TRHR) signaling pathway (AID 1346891; calls by dose curve; also: potency is read from the fitted curve at half-maximal effect; as to activation: series mostly up to about 58 µM)
How it was run: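 TRHR-expressing HEK293 cells were plated 18 h at 37 °C/5% CO2, loaded with calcium dye 2 h at 37 °C, then given compound in DMSO; fluorescence was read kinetically for 3 min at 1 s intervals.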

[18] = qHTS assay to identify small molecule agonists or antagonists of the thyroid stimulating hormone receptor (TSHR) signaling pathway - wild type cell line counter screen (AID 1259384; calls by dose curve)
How it was run: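 Wild-type HEK293 cells were plated 18 h at 37 C/5% CO2, pin-dosed with compound plus Ro20-1724 medium, held 30 min at room temperature, then given cAMP-d2 and anti-cAMP-cryptate; fluorescence was read after 1 h. Fifteen concentrations, triplicate.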

[19] = molecular target: Thyrotropin receptor (Homo sapiens) (UniProt P16473); assay: qHTS assay to identify small molecule antagonists of the thyroid stimulating hormone receptor (TSHR) signaling pathway (AID 1259385; calls by dose curve; also: nearly all actives have a fitted effect of over 20% in size)
Sequence of Thyrotropin receptor (Homo sapiens) (P16473 whole entry, looked up): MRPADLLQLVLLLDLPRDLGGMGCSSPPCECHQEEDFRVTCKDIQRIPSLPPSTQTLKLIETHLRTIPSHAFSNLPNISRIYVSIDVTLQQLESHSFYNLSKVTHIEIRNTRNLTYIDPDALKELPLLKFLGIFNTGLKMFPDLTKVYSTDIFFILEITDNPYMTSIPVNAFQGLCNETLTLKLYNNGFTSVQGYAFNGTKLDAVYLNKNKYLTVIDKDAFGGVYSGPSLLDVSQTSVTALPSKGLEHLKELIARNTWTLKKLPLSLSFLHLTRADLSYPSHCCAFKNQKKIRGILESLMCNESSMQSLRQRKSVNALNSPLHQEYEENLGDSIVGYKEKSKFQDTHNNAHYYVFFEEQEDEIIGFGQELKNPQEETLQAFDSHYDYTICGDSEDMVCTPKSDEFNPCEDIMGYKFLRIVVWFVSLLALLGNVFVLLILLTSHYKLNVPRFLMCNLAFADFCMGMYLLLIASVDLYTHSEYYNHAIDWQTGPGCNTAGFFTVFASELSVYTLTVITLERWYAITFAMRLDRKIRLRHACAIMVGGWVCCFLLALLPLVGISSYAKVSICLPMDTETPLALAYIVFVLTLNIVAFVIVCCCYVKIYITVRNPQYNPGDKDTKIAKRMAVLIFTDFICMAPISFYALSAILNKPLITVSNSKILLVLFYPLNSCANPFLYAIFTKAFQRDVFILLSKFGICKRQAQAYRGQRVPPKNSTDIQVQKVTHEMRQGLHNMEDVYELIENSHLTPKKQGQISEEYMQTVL
How it was run: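 TSHR-HEK293 cells were plated and held 18 h at 37C/5% CO2, then given compound plus Ro20-1724 and stimulated with TSH at 1.5 ng/mL final. After 30 min at room temperature, cAMP was detected with cAMP-d2/anti-cAMP-cryptate (1 h) by fluorescence.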

[20] = molecular target: Androgen receptor (Homo sapiens) (UniProt P10275); assay: qHTS assay to identify small molecule agonists of the androgen receptor (AR) signaling pathway in the presence of an antagonist (AID 1259381; calls by dose curve; also: nearly all actives have a fitted effect of over 15% in size)
Sequence of Androgen receptor (Homo sapiens) (P10275 whole entry, looked up): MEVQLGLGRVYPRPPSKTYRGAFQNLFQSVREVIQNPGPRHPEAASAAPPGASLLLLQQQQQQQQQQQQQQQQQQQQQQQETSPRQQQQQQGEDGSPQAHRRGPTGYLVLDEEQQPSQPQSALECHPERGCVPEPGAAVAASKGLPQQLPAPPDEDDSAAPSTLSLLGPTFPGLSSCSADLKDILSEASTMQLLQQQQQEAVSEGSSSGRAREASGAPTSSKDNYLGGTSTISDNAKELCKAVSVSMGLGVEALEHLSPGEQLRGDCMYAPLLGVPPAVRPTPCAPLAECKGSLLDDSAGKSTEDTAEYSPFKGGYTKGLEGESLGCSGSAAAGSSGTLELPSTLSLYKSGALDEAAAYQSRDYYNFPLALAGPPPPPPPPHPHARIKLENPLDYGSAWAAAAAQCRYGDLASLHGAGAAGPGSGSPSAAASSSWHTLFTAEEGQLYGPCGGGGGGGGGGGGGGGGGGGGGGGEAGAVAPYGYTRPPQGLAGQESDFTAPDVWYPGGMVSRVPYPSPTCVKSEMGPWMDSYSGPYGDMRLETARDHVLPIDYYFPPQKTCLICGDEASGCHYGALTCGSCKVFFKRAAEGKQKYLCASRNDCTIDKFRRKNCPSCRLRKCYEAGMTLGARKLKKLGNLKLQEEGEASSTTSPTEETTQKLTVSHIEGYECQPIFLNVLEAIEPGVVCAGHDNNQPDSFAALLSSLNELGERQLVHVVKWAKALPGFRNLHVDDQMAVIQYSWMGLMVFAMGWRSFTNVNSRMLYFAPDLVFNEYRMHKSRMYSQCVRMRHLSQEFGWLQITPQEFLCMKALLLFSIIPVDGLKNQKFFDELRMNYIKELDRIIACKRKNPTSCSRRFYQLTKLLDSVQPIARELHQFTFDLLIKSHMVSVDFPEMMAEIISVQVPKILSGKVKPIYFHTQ
How it was run: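 Agonist-mode confirmation screen: human MDA-kb2 cells stably expressing luciferase under an MMTV promoter bearing AR and GR response elements, co-treated with 3.0uM nilutamide (final). Luminescence measured after 16hr compound incubation.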

Structure (SMILES) | Potency [1] | outcome [2] | Potency [3] | Potency [4] | Potency [5] | Potency [6] | Potency [7] | Potency [8] | Potency [9] | Potency [10] | Potency [11] | Potency [12] | Potency [13] | Potency [14] | outcome [15] | Potency [16] | Potency [17] | Potency [18] | Potency [19] | Potency [20]
O=C(O[C@@H]1Cc2c(O)cc(O)cc2O[C@@H]1c1cc(O)c(O)c(O)c1)c1cc(O)c(O)c(O)c1 | 27.4 µM (active) | inactive | inactive | 54.6 µM (active) | inactive | inactive | inactive | 54.6 µM (active) and 46.8 µM (active) | inactive | inactive | inactive | inactive | inactive | inactive | inactive | inactive | inactive | – | – | –
CCC(=O)/C=C/C1C(C)=CCCC1(C)C (configuration not stated) | inactive | inactive | inactive | inactive | inactive | inactive | – | inactive | inactive | inactive | inactive | inactive | inactive | inactive | inactive | inactive | – | inactive | inactive | –
Nc1cc(Cl)c(-c2cc(Cl)c(N)cc2Cl)cc1Cl | 1.09 µM (active) and 864 nM (active) | – | 8.63 µM (active) | 54.4 µM (active) and 48.6 µM (active) | 21.7 µM (active) and 24.3 µM (active) | 17.2 µM (active) and 27.3 µM (active) | inactive | inactive | – | 2.73 µM (active) | 38.5 µM (active) and 43.3 µM (active) | 30.6 µM (active) and 21.7 µM (active) | – | – | inactive | inactive | inactive | inactive | – | inactive
CC(=O)OCC1=C(C(=O)O)N2C(=O)[C@@H](NC(=O)Cc3cccs3)[C@H]2SC1 | inactive | inactive | inactive | inactive | inactive | inactive | – | inactive | inactive | inactive | inactive | inactive | inactive | inactive | inactive | inactive | inactive | inactive | – | –
CCN(CC)C(=S)SSC(=S)N(CC)CC | 217 nM (active) and 7.9 nM (active) and 1.33 µM (active) | inactive | – | inactive | 222 nM (active) and 133 nM (active) | – | inactive | inactive | inactive | – | – | inactive | inactive | inactive | inactive | inactive | inactive | inactive | inactive | inactive
Oc1c(Cl)cc(Cl)c(Cl)c1Cc1c(O)c(Cl)cc(Cl)c1Cl | 1.93 µM (active) and 1.54 µM (active) | inactive | – | 8.61 µM (active) and 9.69 µM (active) and 9.44 µM (active) | 60.9 µM (active) and 30.6 µM (active) | 48.4 µM (active) and 34.4 µM (active) and inactive | – | 13.3 µM (active) | – | 48.6 µM (active) | 43.1 µM (active) | – | inactive | – | inactive | 12 µM (active) and 26.9 µM (active) | 30.8 µM (active) and 34.7 µM (active) and inactive | inactive | – | inactive
CC(=O)OCCOCCOCCOC(C)=O | inactive | inactive | inactive | inactive | inactive | inactive | inactive | inactive | inactive | inactive | inactive | inactive | inactive | inactive | inactive | inactive | – | – | inactive | –
N[C@@H]1CONC1=O | inactive | inactive | inactive | inactive | inactive | inactive | – | inactive | inactive | inactive | inactive | inactive | inactive | inactive | inactive | – | – | inactive | inactive | –
Cc1cc(OCCOCC[N+](C)(C)Cc2ccccc2)ccc1C(C)(C)CC(C)(C)C | 10.8 µM (active) and 6.68 µM (active) | inactive | – | 54.2 µM (active) and 29.8 µM (active) | 27.1 µM (active) and 13.3 µM (active) | 21.6 µM (active) and 13.3 µM (active) | inactive | – | inactive | – | 54.2 µM (active) and 26.6 µM (active) | 27.1 µM (active) and 13.3 µM (active) | 43.4 µM (active) and 23.9 µM (active) | 43.4 µM (active) and 23.9 µM (active) | inactive | inactive | – | inactive | inactive | inactive
C=C(C)C(=O)O | inactive | inactive | inactive | inactive | inactive | inactive | inactive | inactive | – | – | inactive | inactive | inactive | inactive | inactive | inactive | – | – | – | –
Cc1occc(=O)c1OC(=O)C(C)C | inactive | inactive | – | inactive | inactive | inactive | – | inactive | inactive | inactive | inactive | inactive | inactive | inactive | inactive | inactive | inactive | inactive | inactive | –
C/C=C/c1ccc(OCC)c(O)c1 | inactive | inactive | inactive | inactive | inactive | inactive | – | inactive | inactive | inactive | inactive | inactive | inactive | inactive | inactive | inactive | inactive | inactive | inactive | –
CCC(CO)(CO)COCC(CC)(CO)CO | inactive | inactive | inactive | inactive | inactive | inactive | – | inactive | inactive | inactive | inactive | inactive | inactive | inactive | inactive | inactive | inactive | inactive | inactive | –
CCCOC(=O)c1cc(O)c(O)c(O)c1 | 12.1 µM (active) | inactive | – | inactive | inactive | inactive | inactive | – | inactive | inactive | inactive | inactive | inactive | inactive | inactive | – | – | inactive | inactive | –
